{
  "source": "PubChem BioAssay (NCI)",
  "note": "Compounds without any hit were thinned out: in the full panel of roughly 83,000, 20% have a hit.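 Growth was measured after 48 h exposure to one concentration of compound in 96-well plates. Values under 10 count as active.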 A number with no mark means an inactive call. Calls of active or inactive are those of the source.",
  "data": [
    {"tested_on": "MOLT-4 leukemia", "assay": "NCI-60 one-dose screen, 48 h (100 = growth as untreated, 0 = no growth, -100 = all killed)", "conditions": "10 µM unless noted", "values": [
      {"compound": "Cc1ccc2c(C(C[N+](=O)[O-])c3ccccc3)c(-c3ccccc3)[nH]c2c1", "note": "(stereo not drawn)", "growth": "21.2% [9.5 µM]"},
      {"compound": "O=C1c2cccc3cccc(c23)C(=O)N1CCCCCN1CCN(CCCCCOc2ccc(-c3nc4ccc(N5CCOCC5)cc4[nH]3)cc2)CC1", "growth": "-54.4% (active)"},
      {"compound": "COc1ccc(/C=C(\\C#N)C(=O)Nc2cccc(Nc3nc(SC)nc(-c4cccc([N+](=O)[O-])c4)c3C#N)c2)cc1OC", "growth": "93.1%"},
      {"compound": "O=C1Nc2ccc(Br)cc2C12Oc1ccccc1C1CC(c3ccc(F)cc3)=NN12", "note": "(stereo not drawn)", "growth": "74.8%"},
      {"compound": "CSc1nc(-c2cccc(NC(=O)CCl)c2)c(C#N)c(=O)n1C", "growth": "14%"},
      {"compound": "Oc1cccc2ccc(N/N=C/c3cc(CN4CCOCC4)c(O)c4ncccc34)nc12", "growth": "9.34% (active)"},
      {"compound": "CC(C)(C)c1cc(C(C)(C)C)cc(S(=O)(=O)Nc2cc3ccccc3cc2C(=O)NCCN)c1", "growth": "77%"},
      {"compound": "COc1ccc(/C=C/c2nc3ccccc3nc2/C=C/c2ccc(OC)cc2)cc1", "growth": "99.1%"},
      {"compound": "COc1cc(/C=C/c2cc(/C=C/c3ccc(O)c(OC)c3)n(-c3c(Cl)cccc3Cl)c(=O)n2)ccc1O", "growth": "9.71% (active)"},
      {"compound": "Cc1cc(C)nc(SC2=C(Nc3cc(Cl)ccc3O)C(=O)N(Cc3ccccc3)C2=O)n1", "growth": "46.3% [30 µM]"},
      {"compound": "CC(C)(C)CC(C)(C)c1ccc(OCCOCC[N+](C)(C)Cc2ccccc2)cc1", "growth": "-20% (active)"},
      {"compound": "O=C(NCCN1CCOCC1)Nc1ccc(-c2cc3c(Nc4ccc(Oc5cccc(C(F)(F)F)c5)c(Cl)c4)ncnc3s2)cc1", "growth": "-4.36% (active)"},
      {"compound": "NNCCc1ccc(NC(=O)CCCc2ccc(/C=C/C(=O)NO)cc2)cc1", "growth": "12.1%"},
      {"compound": "COc1ccc(C2CC(c3ccc(Cl)cc3)=NN2/C=C2\\SC(=S)N(NC(=O)Cc3ccccc3Nc3c(Cl)cccc3Cl)C2=O)cc1", "note": "(stereo not drawn)", "growth": "13.5%"},
      {"compound": "CCCSc1ccc2nc(NC(=O)OC)[nH]c2c1", "growth": "23.6%"},
      {"compound": "CCCN1CCN(c2ccc3nc(-c4ccc5nc(-c6ccc(OCC)cc6)[nH]c5c4)[nH]c3c2)CC1", "growth": "-0.259% (active)"},
      {"compound": "CCn1c(O)c(/C=N/NC(=O)C(C)c2ccc(CC(C)C)cc2)sc1=S", "note": "(stereo not drawn)", "growth": "18.4%"},
      {"compound": "CN1CCN(CCCOc2cccc3nc(Nc4cc(Cl)cc(Cl)c4)ccc23)CC1", "growth": "-47.7% (active)"},
      {"compound": "O=C(CCN1C(=O)/C(=C/c2ccc(Cl)cc2)SC1=S)NCCCN1CCOCC1", "growth": "102%"},
      {"compound": "c1ccc(Cn2cc(-c3nc4ccccc4s3)c3cccnc32)cc1", "growth": "105%"},
      {"compound": "O=C1c2cccc3cccc(c23)C(=O)N1CCCCN1CCN(CCCCOc2ccc(-c3nc4ccc(N5CCOCC5)cc4[nH]3)cc2)CC1", "growth": "52.3%"},
      {"compound": "COc1cc(C2CC(=O)c3ccccc3N2)cc(OC)c1OC", "note": "(stereo not drawn)", "growth": "97%"},
      {"compound": "O=C1c2cc3c(cc2-c2c1c1ccc(F)cc1c(=O)n2C[C@H](O)[C@H](O)[C@H](O)CO)OCO3", "growth": "-12.3% (active)"},
      {"compound": "Cc1[nH]c(-c2ccc3cc[nH]c3c2)c2c1C(=O)CCCC2", "growth": "68.6%"},
      {"compound": "O=C(O)c1c(=O)cccc2ssc12", "growth": "-23.3% (active)"},
      {"compound": "O=C1c2cc3c(cc2-c2c1c1ccc(Cl)cc1c(=O)n2CCCN1CCOCC1)OCO3", "growth": "8.7% (active)"},
      {"compound": "Cn1cc(-c2nonc2-c2c[nH]c3ccccc23)c2cccnc21", "growth": "16.5%"},
      {"compound": "CCCCN(CCCC)CCCn1c(-c2ccccc2)ccc1-c1ccccc1", "growth": "55%"},
      {"compound": "CC1=CC(=NN=c2cc(C)n([O-])c(C)c2)C=C(C)[N+]1=O", "growth": "81.7%"},
      {"compound": "CN(C)S(=O)(=O)c1ccc(S(=O)(=O)Nc2cccc(Cl)c2N2CCCCC2)cc1", "growth": "68.9%"},
      {"compound": "Cc1cn2c(/C=C3/C(=O)Nc4c3ccc3ccccc43)c(C(F)(F)F)nc2s1", "growth": "35.1%"},
      {"compound": "Oc1cccc(-c2nc(N3CCOCC3)c3c4c(sc3n2)CCCC4)c1", "growth": "24%"},
      {"compound": "COc1ccc(S(=O)(=O)N2CCCCC2)cc1NC(=O)c1[nH]c(C)c2c1CCCCC2=O", "growth": "36.6%"},
      {"compound": "Cc1cc(C)nc(SC2=C(Nc3cccc(Cl)c3)C(=O)N(Cc3ccccc3)C2=O)n1", "growth": "7.17% [30 µM] (active)"},
      {"compound": "C#Cc1cccc(NC(=O)c2ccccc2NC(=O)CCl)c1", "growth": "70.3% [8.25 µM]"},
      {"compound": "C=C(C)[C@@H]1CC[C@]2(C(=O)OC)CC[C@]3(C)[C@H](CC[C@@H]4[C@@]5(C)C/C(=C/c6ccc(OC)cc6)C(=O)C(C)(C)[C@@H]5CC[C@]43C)[C@@H]12", "growth": "58.3%"},
      {"compound": "N#Cc1c(-c2ccc(Cl)cc2)nc(N=Nc2c(O)[nH]c3ccc(Cl)cc23)nc1N1CCOCC1", "growth": "110%"},
      {"compound": "CN1CCN(CCCOc2cccc3nc(Nc4ccc(Cl)c(F)c4)ccc23)CC1", "growth": "-22% (active)"}
    ]}
  ]
}
